Values joined by “and” are separate entries in the source; they are usually repeats but may differ in a detail not shown here. Equal values may be shown once. For some of these results: Results with a measured potency or affinity are listed apart. Active and inactive are the calls of the source.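 How the source made its calls, unless noted: active means compounds whose cell count with miR-34 switched on is under 0.7 times the count with it off; inactive means the rest.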
Columns and labels:
[1] = liver-stage malaria parasite growth inhibition, primary screen, cell-based, HepG2, luciferase luminescence, HepG2 viability (AID 624349; in the data active means parasite load remaining mostly below about 12%, no sharp cut-off; inactive means mostly above about 10%;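 further: 100% = mean of DMSO negative control wells on the same plate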); details: P. berghei liver stage in HepG2, luciferase luminescence, concentration not given here; parasite load remaining: stronger effect = lower value; viability: measured here: HepG2 viability without parasites
[2] = differential killing of epithelial or mesenchymal cells, primary screen, imaging, PC-3E GFP, TEM4-18 mCherry, co-culture (AID 1345086;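 active means compounds killing one labelled cell type while sparing the other, by normalised counts and ratio limits, not self-fluorescent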;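 on all read-outs here: cells exposed to compound for 72 h before imaging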;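 on red/green cell ratio (normalised): normalised mesenchymal count divided by normalised epithelial count so high means epithelial killing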); details: imaging cell counts, at 1 µM; for red/green cell ratio (normalised): actives lie on both sides, counts scaled to control wells, 1 = unselective
[3] = sensitizers of A549 cells to miR-34 induction, primary screen, imaging, A549 dox-inducible miR-34, nuclei and caspase counts (AID 1347080); details: A549 miR-34 inducible, Hoechst nuclei count, 48 h
[4] = survival rescue of mitochondrial mutant cells in low glucose, primary screen, MELAS cybrids, Rieske KO mouse fibroblasts, CellTiter-Glo (AID 1508586;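 active means mean z-score across replicates of 1.96 or higher in either the MELAS or the Rieske mutant cell line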;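 further: z relative to plate mean and SD of compound and empty wells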)
[5] = biological target: NAD(+) hydrolase SARM1 (Homo sapiens) (UniProt Q6SZW1); assay: SARM1 TIR NADase inhibitors, cell lysate, NAD-Glo luminescence (AID 1508614;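 active means compound whose remaining NAD level is above about 45 nM, limit read from the data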); details: SAM-TIR HEK293T lysate NADase, at 1 µM, stronger effect = higher value
[6] = viability rescue of complex I mutant cybrids, primary screen, cell-based, galactose medium, ATP luminescence (AID 1645843;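 active means z-score of at least 1.8 in each of two replicates, scored against plate mean and spread of sample wells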;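 further: positive z means more ATP and so rescue of galactose-driven cybrid death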); details: complex I mutant cybrid cells, 72 h, stronger effect = higher value
[7] = biological target: Mitogen-activated protein kinase 7 (Homo sapiens) (UniProt Q13164); assay: ERK5 transactivation activators in reporter cells, primary screen, cell-based, HTS (AID 1508626;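 active means luciferase signal above three times the same-plate solvent-only control wells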;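 further: luciferase driven by Gal4-ERK5 fusion binding five Gal4 sites before minimal TATA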); details: HeLa Gal4-ERK5 transactivation, 18 h, at 5 µM, stronger effect = higher value
[8] = polyglutamine-triggered caspase-3 activation inhibitors, cell-based (AID 1583); details: polyglutamine-induced caspase-3 activation, cell assay; stronger effect = higher value;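 tested at 10 µM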
[9] = suppressors of polyQ aggregation in yeast, 75Q-TubU reporter (AID 1593); details: Yeast 75Q polyglutamine aggregation reporter
[10] = rescue of polyQ-huntingtin neuronal dysfunction in worms, whole organism, C. elegans mechanosensory neurons, N-terminal huntingtin (AID 1599); details: touch response, stronger effect = higher value
[11] = inhibitors of mitochondrial cytochrome c release, biochemical, purified mitochondria (AID 1603); details: stronger effect = lower value;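 further: mouse liver mitochondria challenged with calcium chloride; signal normalized to the plate average as 100%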
[12] = inhibitors of polyQ protein aggregation (AID 1604); details: polyglutamine-induced protein aggregation inhibition assay; stronger effect = higher value; tested at 2.5 µM
[13] = enhancers of glutamate uptake in motor neurons, MN-1 cell line (AID 1612); details: MN-1 motor neuron cells, stronger effect = higher value;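 further: tested at 1 µM final; 0% = mean of DMSO vehicle wells on each plate; positive means more glutamate uptake than control and negative means less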
[14] = reducers of polyQ inclusions in PC12 cells, cell-based, NGF-treated PC12, GFPQ80 (AID 1614); details: PC12 NGF-treated GFP-polyQ80 inclusion reduction;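 further: lower means fewer inclusions and 0 means no inclusions at all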
[15] = suppressors of polyglutamine aggregation in yeast, 75Q-TubH (AID 1616); details: S. cerevisiae 75Q-TubH polyglutamine aggregation suppression; stronger effect = higher value
[16] = measured here: epithelial PC-3E GFP cell survival
[17] = measured here: mesenchymal TEM4-18 mCherry cell survival
[18] = stronger effect = lower value, cell number ratio, induced over uninduced
[19] = measured here: relative caspase fold change +Dox/-Dox
[20] = measured here: total cells with miR-34 induction, stronger effect = lower value
[21] = measured here: total cells without miR-34 induction
[22] = MELAS cybrid survival, CellTiter-Glo 48 h, stronger effect = higher value
[23] = Rieske KO mouse fibroblast survival, CellTiter-Glo 72 h

Sequence of Mitogen-activated protein kinase 7 (Homo sapiens) (Q13164 whole entry, looked up, the tested form may be a part): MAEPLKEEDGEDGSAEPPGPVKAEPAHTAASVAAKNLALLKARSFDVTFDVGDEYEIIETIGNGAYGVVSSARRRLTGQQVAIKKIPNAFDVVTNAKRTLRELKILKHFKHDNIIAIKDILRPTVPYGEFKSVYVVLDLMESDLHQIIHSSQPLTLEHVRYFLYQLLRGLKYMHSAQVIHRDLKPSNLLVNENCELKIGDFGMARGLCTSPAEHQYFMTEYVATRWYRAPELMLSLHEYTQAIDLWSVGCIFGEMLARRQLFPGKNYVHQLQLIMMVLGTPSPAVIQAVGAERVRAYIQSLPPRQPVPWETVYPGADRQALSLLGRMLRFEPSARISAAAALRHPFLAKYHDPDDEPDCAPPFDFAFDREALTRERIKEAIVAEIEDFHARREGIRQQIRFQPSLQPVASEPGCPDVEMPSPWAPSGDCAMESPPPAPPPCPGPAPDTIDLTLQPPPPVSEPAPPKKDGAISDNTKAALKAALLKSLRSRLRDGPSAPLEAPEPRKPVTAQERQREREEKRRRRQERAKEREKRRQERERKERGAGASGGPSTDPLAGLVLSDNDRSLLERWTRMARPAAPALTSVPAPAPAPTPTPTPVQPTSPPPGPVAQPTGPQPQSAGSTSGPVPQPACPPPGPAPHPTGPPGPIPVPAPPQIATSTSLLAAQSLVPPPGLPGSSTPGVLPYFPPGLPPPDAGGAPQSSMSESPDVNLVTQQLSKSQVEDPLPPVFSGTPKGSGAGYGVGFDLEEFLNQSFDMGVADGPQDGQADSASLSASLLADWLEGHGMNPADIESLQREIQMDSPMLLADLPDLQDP
Sequence of NAD(+) hydrolase SARM1 (Homo sapiens) (Q6SZW1 whole entry, looked up): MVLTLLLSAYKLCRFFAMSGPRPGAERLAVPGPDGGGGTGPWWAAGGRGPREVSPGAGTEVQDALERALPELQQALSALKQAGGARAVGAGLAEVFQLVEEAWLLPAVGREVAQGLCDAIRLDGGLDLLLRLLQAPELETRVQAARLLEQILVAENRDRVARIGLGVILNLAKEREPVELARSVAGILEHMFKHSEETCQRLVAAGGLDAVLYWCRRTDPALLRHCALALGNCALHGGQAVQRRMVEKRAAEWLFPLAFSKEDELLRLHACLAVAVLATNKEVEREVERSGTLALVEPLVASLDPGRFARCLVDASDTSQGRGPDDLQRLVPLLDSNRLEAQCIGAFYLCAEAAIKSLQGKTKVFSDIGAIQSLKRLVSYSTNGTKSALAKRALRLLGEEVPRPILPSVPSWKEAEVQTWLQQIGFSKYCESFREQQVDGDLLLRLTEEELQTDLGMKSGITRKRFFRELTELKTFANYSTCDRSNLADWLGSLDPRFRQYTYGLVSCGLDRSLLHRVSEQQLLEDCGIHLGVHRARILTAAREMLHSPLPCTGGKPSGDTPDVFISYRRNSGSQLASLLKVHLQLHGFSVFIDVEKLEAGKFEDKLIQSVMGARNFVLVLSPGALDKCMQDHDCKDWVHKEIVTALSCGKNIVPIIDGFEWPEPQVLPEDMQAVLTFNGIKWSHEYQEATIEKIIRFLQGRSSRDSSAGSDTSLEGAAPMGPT

For CC(CCc1ccc(O)cc1)NCC(O)c1ccc(O)cc1 (configuration not stated), the parasite load remaining [1] was 46.7% (inactive), the viability [1] was 106% and the red/green cell ratio (normalised) [2] was 0.98 (inactive). The normalised cell number [2, 16] was 0.86, the normalised cell number [2, 17] was 0.84 and the fold change [3, 18] was 0.934 (inactive) and 0.886 (inactive). For the same molecule, the fold change [3, 19] was 0.997 and 0.914, the cell count [3, 20] was 8460 and 9910 and the cell count [3, 21] was 9050 and 11200. For the same molecule, the z-score [4, 22] was 0.268 (inactive), the z-score [4, 23] was 0.193 and the remaining NAD [5] was 10 nM (inactive). The z-score [6] was 0.065 (inactive).
With CC1=C(/C=C/C(C)=C/C=C/C(C)=C/C=C/C=C(C)/C=C/C=C(C)/C=C/C2=C(C)C(=O)CCC2(C)C)C(C)(C)CCC1=O the parasite load remaining [1] was 32.7% (inactive), the viability [1] was 102% and the red/green cell ratio (normalised) [2] was 1.05 (inactive). The normalised cell number [2, 16] was 0.85, the normalised cell number [2, 17] was 0.9 and the fold change [3, 18] was 0.905 (inactive). The fold change [3, 19] was 1.09, the cell count [3, 20] was 10100 and the cell count [3, 21] was 11200. For the same molecule, the z-score [4, 22] was 0.499 (inactive), the z-score [4, 23] was 1.32 and the luciferase signal [7] was 100 AU (inactive). For the same molecule, the z-score [6] was 0.415 (inactive).
In the case of C[N+](C)(CCOc1ccccc1)Cc1ccccc1, the parasite load remaining [1] is reported as 72.5% (inactive) and 56.2% (inactive), the viability [1] is reported as 93.8% and 115% and the red/green cell ratio (normalised) [2] is reported as 0.65 (inactive). For the same molecule, the normalised cell number [2, 16] was 1.19, the normalised cell number [2, 17] was 0.77 and the fold change [3, 18] was 0.899 (inactive) and 0.879 (inactive). For the same molecule, the fold change [3, 19] was 1.23 and 5.07, the cell count [3, 20] was 9230 and 11800 and the cell count [3, 21] was 10300 and 13400. The z-score [4, 22] was 0.608 (inactive), the z-score [4, 23] was 0.271 and the remaining NAD [5] was 10 nM (inactive).
With CC(C)N1CCN(c2ccc(OC[C@H]3CO[C@](Cn4cncn4)(c4ccc(Cl)cc4Cl)O3)cc2)CC1 the parasite load remaining [1] was 37.3% (inactive), the viability [1] was 97.4% and the red/green cell ratio (normalised) [2] was 0.77 (inactive). For the same molecule, the normalised cell number [2, 16] was 1.12, the normalised cell number [2, 17] was 0.87 and the fold change [3, 18] was 0.864 (inactive). It also gave a fold change [3, 19] of 1.54, a cell count [3, 20] of 9020 and a cell count [3, 21] of 10400. For the same molecule, the z-score [4, 22] was -0.379 (inactive), the z-score [4, 23] was 0.124 and the remaining NAD [5] was 10 nM (inactive).
In the case of CC(=O)Nc1ccc(OC(C)=O)cc1, the red/green cell ratio (normalised) [2] is reported as 0.87 (inactive), the normalised cell number [2, 16] is reported as 1.25 and the normalised cell number [2, 17] is reported as 1.09. The fold change [3, 18] was 0.883 (inactive), the fold change [3, 19] was 1.21 and the cell count [3, 20] was 8510. For the same molecule, the cell count [3, 21] was 9640 and the remaining NAD [5] was 10 nM (inactive).
In the case of Cc1cc(-c2ccc(N=Nc3ccc4c(S(=O)(=O)O)cc(S(=O)(=O)O)c(N)c4c3O)c(C)c2)ccc1N=Nc1ccc2c(S(=O)(=O)O)cc(S(=O)(=O)O)c(N)c2c1O, the red/green cell ratio (normalised) [2] is reported as 0.96 (inactive), the normalised cell number [2, 16] is reported as 0.99 and the normalised cell number [2, 17] is reported as 0.95. For the same molecule, the fold change [3, 18] was 0.905 (inactive), the fold change [3, 19] was 0.718 and the cell count [3, 20] was 8810. The cell count [3, 21] was 9740 and the remaining NAD [5] was 10 nM (inactive).
For NC(=O)C(c1ccccc1)(c1ccccc1)C1CCN(CCc2ccc3c(c2)CCO3)C1 (configuration not stated), the red/green cell ratio (normalised) [2] was 1.14 (inactive), the normalised cell number [2, 16] was 1.01 and the normalised cell number [2, 17] was 1.15. For the same molecule, the fold change [3, 18] was 0.961 (inactive) and 0.867 (inactive) and 0.884 (inactive), the fold change [3, 19] was 1.17 and 0.544 and 0.774 and the cell count [3, 20] was 7990 and 7300 and 7280. For the same molecule, the cell count [3, 21] was 8310 and 8420 and 8230, the z-score [4, 22] was 0.59 (inactive) and -0.239 (inactive) and the z-score [4, 23] was 0.395 and -0.187. The z-score [6] was -0.58 (inactive).
In the case of CC(O)CC(C)(C)O (configuration not stated), the red/green cell ratio (normalised) [2] is reported as 0.94 (inactive), the normalised cell number [2, 16] is reported as 1 and the normalised cell number [2, 17] is reported as 0.94. For the same molecule, the fold change [3, 18] was 0.91 (inactive), the fold change [3, 19] was 0.891 and the cell count [3, 20] was 8730. For the same molecule, the cell count [3, 21] was 9590 and the remaining NAD [5] was 10 nM (inactive).
Work on CC(=O)OCC(=O)[C@@]1(O)CCC2C3CCC4=CC(=O)C=CC4(C)C3[C@@H](O)C[C@@]21C (some centres not stated) yielded an inhibition [8] of 26%, a score [9] of 0.73 and a rescue above control [10] of -9.27. It also gave a cytochrome c release ratio [11] of 0.8, an inhibition of aggregation [12] of 51% and a glutamate uptake change [13] of 16.1%. For the same molecule, the inclusion score [14] was 2, the aggregation suppression score [15] was 0.991 and the parasite load remaining [1] was 118% (inactive) and 56% (inactive). For the same molecule, the viability [1] was 73.8% and 82.3%, the red/green cell ratio (normalised) [2] was 1.41 (inactive) and the normalised cell number [2, 16] was 1. For the same molecule, the normalised cell number [2, 17] was 1.41, the fold change [3, 18] was 0.859 (inactive) and the fold change [3, 19] was 2.47. It also gave a cell count [3, 20] of 6780 and a cell count [3, 21] of 7890.
Work on COc1ccc(C[C@H](N)C(=O)N[C@@H]2[C@@H](CO)OC(n3cnc4c(N(C)C)ncnc43)[C@@H]2O)cc1 (some centres not stated) yielded an inhibition [8] of 52.2%, a score [9] of 1.68 and a rescue above control [10] of -10.3. It also gave a cytochrome c release ratio [11] of 1.17, an inhibition of aggregation [12] of 54% and a glutamate uptake change [13] of 15.3%. The aggregation suppression score [15] was 1.32, the parasite load remaining [1] was 54.7% (inactive) and 3.3% (inactive) and the viability [1] was 40.9% and 70.7%. The red/green cell ratio (normalised) [2] was 1 (inactive), the normalised cell number [2, 16] was 0.94 and the normalised cell number [2, 17] was 0.94. The fold change [3, 18] was 1.05 (inactive), the fold change [3, 19] was 1.45 and the cell count [3, 20] was 385. For the same molecule, the cell count [3, 21] was 366.
With CN(C)[C@@H]1C(=O)C(C(=O)NCN2CCCC2)=C(O)[C@@]2(O)C(=O)C3=C(O)c4c(O)cccc4[C@@](C)(O)[C@H]3C[C@@H]12 the parasite load remaining [1] was 26.9% (inactive), the viability [1] was 99.8% and the red/green cell ratio (normalised) [2] was 0.9 (inactive). The normalised cell number [2, 16] was 1.09, the normalised cell number [2, 17] was 0.97 and the fold change [3, 18] was 0.855 (inactive). For the same molecule, the fold change [3, 19] was 4.3, the cell count [3, 20] was 11700 and the cell count [3, 21] was 13600. For the same molecule, the remaining NAD [5] was 10 nM (inactive) and the luciferase signal [7] was 112 AU (inactive).
With CC(=O)Oc1c(C)c(C)c2c(c1C)CCC(C)(CCCC(C)CCCC(C)CCCC(C)C)O2 (configuration not stated) the inhibition [8] was 1.05%, the score [9] was -0.71 and the rescue above control [10] was 1.2. It also gave a cytochrome c release ratio [11] of 0.62, an inhibition of aggregation [12] of 56.3% and a glutamate uptake change [13] of 6.04%. The inclusion score [14] was 2, the aggregation suppression score [15] was 0.546 and the parasite load remaining [1] was 74.6% (inactive). For the same molecule, the viability [1] was 96%, the red/green cell ratio (normalised) [2] was 0.9 (inactive) and the normalised cell number [2, 16] was 0.92. The normalised cell number [2, 17] was 0.84, the fold change [3, 18] was 0.901 (inactive) and the fold change [3, 19] was 1.55. The cell count [3, 20] was 11100, the cell count [3, 21] was 12300 and the luciferase signal [7] was 44 AU (inactive).
With CC(=O)C1C(=O)C=C(C)OC1=O (configuration not stated) the red/green cell ratio (normalised) [2] was 1.08 (inactive), the normalised cell number [2, 16] was 0.99 and the normalised cell number [2, 17] was 1.07. The fold change [3, 18] was 0.96 (inactive), the fold change [3, 19] was 0.723 and the cell count [3, 20] was 9120. For the same molecule, the cell count [3, 21] was 9500 and the remaining NAD [5] was 10 nM (inactive).
C[C@@H]1CC2C3C[C@H](F)C4=CC(=O)C=C[C@]4(C)[C@@]3(F)[C@@H](O)C[C@]2(C)[C@@]1(O)C(=O)COC(=O)C(C)(C)C (some centres not stated) gave an inhibition [8] of -23.2%, a score [9] of 1.34 and a rescue above control [10] of 16. For the same molecule, the cytochrome c release ratio [11] was 0.82, the inhibition of aggregation [12] was 39.8% and the glutamate uptake change [13] was 27.8%. For the same molecule, the inclusion score [14] was 2, the aggregation suppression score [15] was 1.12 and the parasite load remaining [1] was 119% (inactive) and 74% (inactive). The viability [1] was 76.5% and 90.1%, the red/green cell ratio (normalised) [2] was 1.34 (inactive) and the normalised cell number [2, 16] was 1. For the same molecule, the normalised cell number [2, 17] was 1.35, the fold change [3, 18] was 0.838 (inactive) and the fold change [3, 19] was 1.19. For the same molecule, the cell count [3, 20] was 6940, the cell count [3, 21] was 8290 and the luciferase signal [7] was 20 AU (inactive).

Source: PubChem BioAssay
